This is a sample that favours compounds with a hit; in the whole collection about 19% have one here.
KB-3-1 tox: kills parental KB-3-1 adenocarcinoma cells; KB-3-1 viability, CellTiter-Glo ATP luminescence, 72 h; Potency, µM (series often up to 46.1 µM), hits mostly cytotoxic; 400,000 compounds, 1.4% hits; AID 1347075; note: nearly all actives have a fitted effect of over 60% in size
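72 h, 37 °C compound treatment of KB-3-1 parental cells; CellTiter-Glo added, 10 min, luminescence read. Data corrected against DMSO-only plates and normalized before curve fitting.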
HT1080-NT tox: kills 2HG-producing HT-1080-NT fibrosarcoma cells; HT-1080-NT fibrosarcoma viability, CellTiter-Glo ATP luminescence, 48 h; Potency, µM (top dose mostly 46.1 µM), for the others: at the highest dose activity, negative = less viability, usual class: cytotoxic; 360,000 compounds, 1.6% hits; AID 686970;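 note: NT is the 2HG producing partner of a matched IDH1 knockdown line; 0% = DMSO-treated cells and -100% = media-only wells without cells; nearly all actives have a fitted effect of over 55% in size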
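Fibrosarcoma NT cells, 750 per well in 5% FBS RPMI, were exposed to compound for 48 hours. Viability: CellTiter-Glo luminescence.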
DT40 TDP1 no CPT: qHTS for Inhibitors of human tyrosyl-DNA phosphodiesterase 1 (TDP1): qHTS in cells in absence of CPT | 420,000 compounds, 15% hits | DT40 Tdp1-/- hTDP1 cells, no CPT, ATP luminescence, 48 h | AID 686978, 2013 | Potency, µM (highest dose often 46.2 µM), for inactives: at the top dose activity change, negative = growth inhibition, actives largely listed as inhibitors; note: nearly all actives have a fitted effect of over 55% in size
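Luminescent ATP content (CellTiter-Glo) served as the growth readout. Knockout chicken DT40 cells expressing human TDP1 were exposed to compounds without camptothecin for a minimum 48 hr at 37 °C.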
KB-V1 MDR tox: kills drug-selected multidrug resistant KB-V1 cells; KB-V1 MDR cells viability, CellTiter-Glo, 72 h; Potency, µM (series often up to 46.1 µM), most hits filed as cytotoxic; 400,000 compounds, 3.4% hits; AID 1347076; note: nearly all actives have a fitted effect of over 60% in size
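KB-V1 MDR subline cells in DMEM (phenol-red free, 10% FBS) exposed to compounds in qHTS concentration series for 72 h at 37 degrees C. Viability read by CellTiter-Glo luminescence; concentration-effect curves fitted after normalization and correction.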
HT1080 IDH1KD tx: kills HT-1080 cells with IDH1 knockdown; HT-1080 IDH1 knockdown viability, ATP luminescence, 48 h; Potency, µM (series often up to 46.1 µM), inactives show at the top dose activity, negative = toxicity, most hits filed as cytotoxic; 360,000 compounds, 2% hits;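 note: 0% = DMSO wells and -100% = cell-free medium wells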
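Viability of IDH1-knockdown HT-1080 fibrosarcoma cells was assessed by CellTiter-Glo after 48 h at 37 °C with titrated compound; concentration-effect curves were classified by fit quality and response size.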
TDP1 cell CPT: growth inhibition of DT40 Tdp1-/-;hTDP1 cells with camptothecin (screen for TDP1 inhibitors). 420,000 compounds, 12% hits. Potency, µM (highest dose often 46.2 µM), for the others: at the highest dose activity change, negative = growth inhibition, hits mostly inhibitors. AID 686979. chicken DT40 Tdp1-/-;hTDP1 cells + 20 nM CPT, ATP luminescence, 48 h; note: nearly all actives have a fitted effect of over 55% in size
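Chicken DT40 Tdp1-/- cells stably complemented with human TDP1 were seeded at 400 cells/well in medium containing 20 nM camptothecin, exposed to pin-transferred compounds, and grown at 37 °C for at least 48 hr. Viability was read as ATP luminescence.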
An asterisk follows results filed as active; i = inactive; ? = inconclusive; · = not tested or not shown. Calls come from the whole dose curve; as a rule, active = well fitted curve in the direction sought with a large enough effect; inconclusive = small, poorly fitted or top-dose-only effect, or another doubt; inactive = no such curve, though single readings can be large; an effect the other way counts as inactive or inconclusive. Unless noted, % is set by controls: 0 for no effect and ±100 for the full control effect; potency is the fitted concentration of half-maximal effect.

SMILES	KB-3-1 tox	HT1080-NT tox	DT40 TDP1 no CPT	KB-V1 MDR tox	HT1080 IDH1KD tx	TDP1 cell CPT
Cc1ccc(C)c(C(=O)CCC(=O)NNC(=O)c2cccs2)c1	i	4%	-7%	i	13%	-12%
Cc1ccccc1NC(=O)C1C(=O)Nc2ccccc2C(=O)N1Cc1ccccc1 (stereo unspecified)	i	13%	-18%	i	0%	-19%
CN(C)S(=O)(=O)c1ccc2c(c1)N(CC(=O)N1CCN(c3ccccc3F)CC1)CCS2	i	·	·	?	·	·
COc1ccc(-c2[nH]ncc2-c2ccc3c(c2)OCCO3)c(O)c1	i	-10%	7.3µM*	i	-21%	4.6µM*
CN=c1scc(C)n1/N=C/c1cc(Br)c(O)c(OC)c1	i	-8%	16µM*	i	-10%	?
Cc1ccc(N2C(=O)Nc3ccccc3C2(O)C(=O)N2CCN(c3ccccn3)CC2)cc1C (stereo unspecified)	i	-2%	-13%	i	-8%	?
O=C(Cn1c(-c2cccs2)cc2cc(Cl)ccc21)N1CCN(c2ccccc2F)CC1	i	·	?	i	·	?
Cc1cc(C)c(S(=O)(=O)/N=C2/C=C(SCC(=O)O)C(=O)c3ccccc32)cc1C	?	?	1.8µM*	?	?	1.8µM*
COC(=O)c1cccc(Cn2c(Cl)c(/C=N/NC(=O)c3ccco3)sc2=O)c1	i	0%	9.2µM*	i	-20%	?
O=C(O)c1ccc(/C=N/NC(=S)NCCN2CCOCC2)cc1	i	12%	-19%	i	11%	5%
Cc1ccc2c(c1)c1c(c(=O)n(-c3ccccc3)c(=O)n1CC(=O)NCCC1=CCCCC1)n2C	i	·	7%	i	·	-27%
Cc1[nH]c2ccccc2c1/C=C/C(=O)c1ccncc1	i	-3%	-21%	i	-1%	-9%
CC1(C(=O)NS(C)(=O)=O)CCN1C(=O)C/C=C/c1ccccc1 (stereo unspecified)	i	?	-15%	i	23%	-20%
CCCCCCCCCCN(CCCCCCCCCC)c1ccc(/C=C/c2ccnc3ccccc23)cc1	i	·	-28%	i	·	-24%
CCCCC(O)(CCCC)C(=O)NN(C(=O)OCC)c1ccccc1	i	12%	?	13µM*	17%	?
COC(=O)c1ccc(OCC2c3cc(OC)c(OC)cc3CCN2C(=O)c2cccc(C)c2)cc1 (stereo unspecified)	i	·	16µM*	i	·	21µM*
CCN(C[C@H]1N[C@@](C)(C(=O)OC)[C@H]2C(=O)N(Cc3ccccc3)C(=O)[C@@H]12)S(=O)(=O)c1ccccc1	i	12%	-5%	i	6%	-6%
COc1c(Cl)cc(C(=O)N(Cc2ccc(C)o2)C2CCS(=O)(=O)C2)cc1Cl (stereo unspecified)	i	·	23µM*	i	·	?
O=C(/C(=C/c1ccc(Cl)cc1)c1nc2ccccc2[nH]1)c1cccs1	i	16µM*	4.1µM*	?	16µM*	2.9µM*
CCN(CC)S(=O)(=O)c1ccc(N2CCOCC2)c(NC(=O)c2ccc(NC(C)=O)cc2)c1	i	0%	19%	i	-2%	-26%
CCN(C(=O)c1nn(C)c2c1CSc1ccccc1-2)c1cccc(C)c1	·	·	21µM*	·	·	12µM*
O=[N+]([O-])c1cc(C(F)(F)F)ccc1NCCCCNS(=O)(=O)c1ccc(Cl)cc1	?	?	15µM*	21µM*	?	13µM*
CN(C)c1ccc(CNC(=O)c2ccc(NC(=O)c3nsc4ccccc34)cc2)cc1	i	·	?	i	·	-29%
Cc1ccc(S(=O)(=O)CCC(=O)NCCc2ccccc2)cc1	i	-2%	-14%	i	-5%	-7%
COc1cc2c(cc1OC)C(COc1ccc3c(C)cc(=O)oc3c1)N(C(=O)c1ccc(C)cc1)CC2 (stereo unspecified)	i	·	?	i	·	?
CCCCCCCCN1C(=O)[C@H](CC(=O)NCCc2ccccc2OC)C[C@@]2(C(=O)OCC)CCCC=C12	i	?	29µM*	21µM*	?	?
